From PubChem BioAssay
Calls of active or inactive are those of the source.

Columns and labels:
[1] = test system: PRMT1 (protein arginine N-methyltransferase 1); test: small molecules binding arginine methyltransferase PRMT1 – biochemical, small-molecule microarray, 635 nm fluorescence, primary screen (AID 1088); settings: higher = more signal;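 note: binding of Prmt1 protein to compounds spotted on small-molecule microarray slides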
[2] = growth effects on S. cerevisiae YJM789 – YJM789 clinical isolate, OD600, 24 h, basal, primary screen (AID 1089); settings: higher = more signal, called active from +8 up or from −8 down;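 note: growth of clinical yeast isolate S. cerevisiae YJM 789 seeded 1000 cells per well; test concentration not given here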
[3] = S. pombe growth modifiers, basal conditions – strain 972, OD600, 24 h, no modulator, primary screen (AID 1090);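 note: basal condition with compound alone and no growth modifier present; test concentration not given here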; settings: S. pombe 972 growth, higher = more signal, called active from +8 up or from −8 down
[4] = budding yeast growth modifiers under rapamycin – strain BY4716, OD600, 96 h, primary screen (AID 1091); note: test concentration not given here; settings: S. cerevisiae BY4716 + rapamycin, higher = more signal, called active from +8 up or from −8 down
[5] = target: Torsin-1A-interacting protein 2 (Homo sapiens) (UniProt Q8NFQ8); test: small molecules binding lysate-expressed LULL1 – cell lysate, human LULL1 lysate, 635/667 nm fluorescence, primary screen (AID 1092); settings: small-molecule microarray, hLULL1 lysate binding, 635 nm fluorescence; higher = more signal;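 note: probe is lysate of COS7 cells overexpressing human LULL1; score merges per-feature 667 nm fluorescence with signal-to-noise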
Sequence of Torsin-1A-interacting protein 2 (Homo sapiens) (Q8NFQ8 whole entry, looked up): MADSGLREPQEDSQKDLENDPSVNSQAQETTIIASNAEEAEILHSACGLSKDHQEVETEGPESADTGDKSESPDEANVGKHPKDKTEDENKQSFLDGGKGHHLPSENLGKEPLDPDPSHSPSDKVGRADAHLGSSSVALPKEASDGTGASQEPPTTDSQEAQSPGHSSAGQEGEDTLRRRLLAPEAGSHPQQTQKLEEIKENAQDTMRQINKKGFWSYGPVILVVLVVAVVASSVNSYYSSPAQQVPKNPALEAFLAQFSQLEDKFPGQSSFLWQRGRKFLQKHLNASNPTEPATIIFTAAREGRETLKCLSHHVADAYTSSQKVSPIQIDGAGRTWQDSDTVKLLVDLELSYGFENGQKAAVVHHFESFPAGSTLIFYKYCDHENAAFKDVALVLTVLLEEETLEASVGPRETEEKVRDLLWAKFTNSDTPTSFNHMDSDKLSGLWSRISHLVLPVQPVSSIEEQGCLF

[6] = optical density change of DRC41 E. coli – strain DRC41, OD650, 24 h, E. coli filamentation project, primary screen (AID 1093);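 note: MC1000 strain lacking acrAB efflux and sulA so SOS filamentation is blocked; test concentration not given here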; settings: E. coli DRC41 growth, higher = more signal, called active from +8 up or from −8 down
[7] = probe aLefty2 binding to arrayed compounds – biochemical, biotinylated probe, 635/667 nm fluorescence, primary screen (AID 1094); settings: small-molecule microarray, higher = more signal;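 note: score merges spot fluorescence near 667 nm with spot signal-to-noise ratio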
[8] = test system: Noggin (protein binding on small-molecule microarray); test: small molecules binding Noggin protein – biochemical, 635/667 nm fluorescence, primary screen (AID 1095); settings: 635 nm fluorescence, higher = more signal;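 note: score merges 667 nm feature fluorescence with signal to noise over triplicate slides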
[9] = target: Neurogenic locus notch homolog protein 3 (Homo sapiens) (UniProt Q9UM47); test: small molecules binding NOTCH3 protein – biochemical, 635/667 nm fluorescence, primary screen (AID 1096); settings: small-molecule microarray, 635 nm fluorescence, higher = more signal
Sequence of Neurogenic locus notch homolog protein 3 (Homo sapiens) (Q9UM47 whole entry, looked up): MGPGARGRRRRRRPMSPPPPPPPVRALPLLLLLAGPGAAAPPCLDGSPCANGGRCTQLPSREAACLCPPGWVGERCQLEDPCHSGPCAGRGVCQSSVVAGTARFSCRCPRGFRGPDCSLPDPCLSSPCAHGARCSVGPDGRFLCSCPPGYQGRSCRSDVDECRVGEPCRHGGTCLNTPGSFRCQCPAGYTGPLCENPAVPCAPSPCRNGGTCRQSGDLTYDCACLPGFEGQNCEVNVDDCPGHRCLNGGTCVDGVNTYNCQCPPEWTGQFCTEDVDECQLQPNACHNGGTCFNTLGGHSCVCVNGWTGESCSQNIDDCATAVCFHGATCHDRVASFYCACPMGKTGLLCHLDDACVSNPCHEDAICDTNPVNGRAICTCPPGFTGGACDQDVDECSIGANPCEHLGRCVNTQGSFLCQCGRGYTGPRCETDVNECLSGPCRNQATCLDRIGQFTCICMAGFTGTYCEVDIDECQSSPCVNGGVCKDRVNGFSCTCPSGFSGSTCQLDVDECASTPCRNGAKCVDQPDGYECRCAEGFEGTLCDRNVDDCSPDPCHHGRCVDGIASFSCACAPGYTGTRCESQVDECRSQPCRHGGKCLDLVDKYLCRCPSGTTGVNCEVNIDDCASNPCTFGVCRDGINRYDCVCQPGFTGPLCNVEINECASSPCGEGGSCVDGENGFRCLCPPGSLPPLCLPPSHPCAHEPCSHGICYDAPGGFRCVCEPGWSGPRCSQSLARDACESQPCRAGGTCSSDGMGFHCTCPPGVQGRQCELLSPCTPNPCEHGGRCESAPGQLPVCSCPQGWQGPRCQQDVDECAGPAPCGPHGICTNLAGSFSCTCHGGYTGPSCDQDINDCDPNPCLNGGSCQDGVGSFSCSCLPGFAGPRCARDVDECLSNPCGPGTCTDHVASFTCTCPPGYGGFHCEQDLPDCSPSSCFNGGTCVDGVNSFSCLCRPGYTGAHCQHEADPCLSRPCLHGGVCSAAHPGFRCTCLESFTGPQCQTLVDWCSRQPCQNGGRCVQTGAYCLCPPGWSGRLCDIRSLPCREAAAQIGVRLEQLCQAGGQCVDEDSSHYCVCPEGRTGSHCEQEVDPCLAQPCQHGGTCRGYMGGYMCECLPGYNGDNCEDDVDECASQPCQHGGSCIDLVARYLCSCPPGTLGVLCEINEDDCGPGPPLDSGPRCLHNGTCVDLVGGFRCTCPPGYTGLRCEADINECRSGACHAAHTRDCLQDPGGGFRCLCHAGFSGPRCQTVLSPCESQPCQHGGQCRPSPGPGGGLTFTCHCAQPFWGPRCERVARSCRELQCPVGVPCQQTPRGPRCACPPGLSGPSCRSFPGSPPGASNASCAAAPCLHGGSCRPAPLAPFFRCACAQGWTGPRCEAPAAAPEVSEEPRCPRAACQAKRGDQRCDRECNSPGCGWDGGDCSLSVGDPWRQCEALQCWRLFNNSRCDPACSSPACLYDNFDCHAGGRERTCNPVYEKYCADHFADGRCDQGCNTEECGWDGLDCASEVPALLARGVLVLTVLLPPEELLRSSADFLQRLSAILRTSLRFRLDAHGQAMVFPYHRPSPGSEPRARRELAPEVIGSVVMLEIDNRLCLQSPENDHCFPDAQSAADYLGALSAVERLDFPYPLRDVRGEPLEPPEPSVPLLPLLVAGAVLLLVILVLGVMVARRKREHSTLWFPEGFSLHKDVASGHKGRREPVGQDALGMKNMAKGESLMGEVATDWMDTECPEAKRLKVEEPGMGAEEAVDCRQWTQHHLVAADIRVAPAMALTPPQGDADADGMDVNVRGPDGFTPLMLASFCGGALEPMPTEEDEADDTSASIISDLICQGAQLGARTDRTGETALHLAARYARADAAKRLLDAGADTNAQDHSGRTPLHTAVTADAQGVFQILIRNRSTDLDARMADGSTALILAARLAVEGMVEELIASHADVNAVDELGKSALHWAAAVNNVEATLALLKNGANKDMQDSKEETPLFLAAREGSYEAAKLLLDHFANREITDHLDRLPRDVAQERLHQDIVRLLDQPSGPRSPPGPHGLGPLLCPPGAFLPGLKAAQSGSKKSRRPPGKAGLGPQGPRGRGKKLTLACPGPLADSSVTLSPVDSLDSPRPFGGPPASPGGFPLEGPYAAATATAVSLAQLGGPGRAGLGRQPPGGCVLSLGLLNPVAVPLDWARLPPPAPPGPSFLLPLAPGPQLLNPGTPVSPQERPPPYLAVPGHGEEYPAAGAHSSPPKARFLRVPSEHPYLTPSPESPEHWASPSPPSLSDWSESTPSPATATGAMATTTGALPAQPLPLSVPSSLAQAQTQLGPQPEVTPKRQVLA

[10] = probe aEGFR binding to arrayed compounds – biochemical, biotinylated probe, 635/667 nm fluorescence, primary screen (AID 1097); settings: small-molecule microarray, higher = more signal;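 note: probe is a biotinylated anti-EGFR antibody binding compounds printed on slides; score combines fluorescence near 667 nm and signal to noise of each spot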

SMILES	composite z-score [1]	z-score [2]	z-score [3]	z-score [4]	composite z-score [5]	z-score [6]	composite z-score [7]	composite z-score [8]	composite z-score [9]	composite z-score [10]
CN(C)C(=O)[C@@]1(Cc2ccccc2N=[N+]=[N-])N=C(c2ccc(OCCCO)cc2)O[C@H]1c1ccccc1	1.57	0.687 (inactive)	-4.17 (inactive)	1.23 (inactive)	3.38	0.1 (inactive)	0.58	-0.125	1.12	0.35
C=CCC(OC(C)=O)[C@@H]1[C@@H](N(Cc2cccc3ccccc23)C(=O)c2ccc(-c3ccccc3)cc2)c2cc(OCCCO)ccc2N1C(=O)c1ccc(-c2ccccc2)cc1 (stereo not given in full)	-0.0425	-1.05 (inactive)	-0.0057 (inactive)	-0.415 (inactive)	0.549	-1.02 (inactive)	-0.0179	-0.63	-0.234	-0.106
COCCOC(=O)N1C(=O)[C@@]2(c3cc(C#CCC(C(=O)OC)C(=O)OC)ccc31)[C@H](C(=O)NC[C@H](O)c1ccccc1)[C@H]1C(=O)O[C@H](c3ccccc3)[C@H](c3ccccc3)N1[C@@H]2c1ccc(O)cc1	1.36	1.05 (inactive)	1.37 (inactive)	0.174 (inactive)	2.78	-0.377 (inactive)	-0.0845	-1.08	0.687	-0.0828
Nc1cc(Br)ccc1C(=O)O	0.409	-0.585 (inactive)	-1.64 (inactive)	-0.0096 (inactive)	0.568	-1.2 (inactive)	-0.0664	0.136	0.332	-0.0961
CCOC(=O)C[C@H]1[C@H](OC(=O)c2ccccc2-c2ccccc2)[C@@H](NC(=O)c2ccc3ccccc3n2)c2cc(OCCCO)ccc2N1C(=O)c1ccccc1	1.01	1.2 (inactive)	0.364 (inactive)	1.61 (inactive)	1.46	-0.943 (inactive)	-0.149	0.54	0.797	-0.0084
O=C(O)[C@@H]1C[C@@H]2C(=O)N3CCC[C@H]3C(=O)N2[C@@H]1c1cccc(OCCO)c1	1.53	-0.386 (inactive)	-1.98 (inactive)	-0.533 (inactive)	4.25	1.14 (inactive)	1.49	1.95	1.07	1.27
COC(=O)[C@@]1(Cc2ccc(F)cc2)[C@H]2c3cc(C(=O)N4CCCC4)n(C)c3C[C@H]2CN1C(=O)c1ccccc1	0.579	-0.42 (inactive)	0.252 (inactive)	-0.658 (inactive)	3.25	0.508 (inactive)	0.744	-0.662	0.405	-0.0259
C#C[C@@H](CC)O[Si](C#CCCCC#N)(C(C)C)C(C)C	1.12	-13.2 (active)	-20.1 (active)	-3.15 (inactive)	2.2	0.619 (inactive)	-0.0257	-0.298	0.398	-0.128
O=C1C[C@@](C(=O)NCc2ccccc2)(c2ccc([N+](=O)[O-])cc2)[C@@H](c2ccc(CO)cc2I)N1CC12CC3CC(CC(C3)C1)C2	1.55	-0.369 (inactive)	-0.613 (inactive)	2.84 (inactive)	2.61	-0.343 (inactive)	0.0578	1.8	1.09	0.0042
COc1ccc([Si](C)(C)[C@@H]2[C@@H](CC(=O)N3Cc4ccccc4C[C@H]3CO)O[C@]3(C(=O)N(c4ccccc4)c4ccccc43)[C@H]2C)cc1	1.41	1.18 (inactive)	1.4 (inactive)	2.93 (inactive)	1.88	0.774 (inactive)	0.541	1.71	1.05	0.13
CN1C=C(C(=O)OCCS(C)(=O)=O)C(C(=O)OCCS(C)(=O)=O)=CC(c2ccc(CO)cc2)=CC1c1cccs1 (stereo not given)	0.568	0.379 (inactive)	-3.74 (inactive)	0.148 (inactive)	2.01	0.326 (inactive)	-0.116	0.484	0.407	-0.0594
C=C(COC)C(=O)CC[C@@H](OC(=O)c1cccnc1)c1ccccc1OCCO	0.409	-0.587 (inactive)	-1.7 (inactive)	-0.369 (inactive)	-0.135	0.0506 (inactive)	0.0789	0.879	-0.302	-0.0828
COc1ccc([Si](C)(C)[C@H]2[C@H](CCO)O[C@@]3(C(=O)N(Cc4ccccc4)c4ccc(N5C(=O)c6ccccc6Oc6ccccc65)cc43)[C@@H]2C)cc1	1.12	-0.234 (inactive)	0.723 (inactive)	4.27 (inactive)	1.94	1.25 (inactive)	-0.114	-0.355	0.427	-0.174
C=C(COC)/C(=C/C[C@@H](OC(=O)c1ccncc1)c1ccccc1OCCO)c1cc(C(=O)OC)ccc1OC	0.768	-0.833 (inactive)	-0.778 (inactive)	0.351 (inactive)	0.703	0.0184 (inactive)	-0.106	-0.341	-0.0686	-0.178
C=C/C=C/[C@@H]1C(=C)CN([C@@H](Cc2ccccc2)C(=O)OC)[C@H]1[C@@H](O)Cc1ccccc1	1.44	-0.03 (inactive)	-1.63 (inactive)	0.415 (inactive)	1.57	0.85 (inactive)	-0.0975	0.0905	0.731	-0.0228
O=C1O[C@H](c2ccccc2)[C@H](c2ccccc2)N2[C@H]1[C@@H](C(=O)N1CCCCCCC1)[C@]1(C(=O)Nc3ccc(C#CC4(O)CCCCCC4)cc31)[C@H]2c1ccccc1OCCO	1.54	1.56 (inactive)	0.462 (inactive)	3.41 (inactive)	5.1	1.04 (inactive)	1.91	2.38	1.03	1.51
Cc1ccc(C(C)CC(O)C2C=CC3C(=O)N(c4ccccc4)C(=O)C3N2Nc2ccc(C#N)cc2)o1 (stereo not given)	1.55	-26 (active)	-16.8 (active)	-3.16 (inactive)	3.46	-0.0931 (inactive)	0.188	0.383	1.13	0.122
CN(C)C(=O)[C@@]1(CCC(=O)OC(C)(C)C)N=C(c2ccc(OCCCO)cc2)O[C@H]1c1ccccc1CN=[N+]=[N-]	1.51	-0.142 (inactive)	0.245 (inactive)	-1.11 (inactive)	3.83	0.488 (inactive)	0.047	0.968	0.599	-0.0238
C=C(C)[C@@H]1CC=C(C(O)C2C=CC3C(=O)N(c4ccccc4)C(=O)C3N2Nc2ccc(C#N)cc2)CC1 (stereo not given in full)	1.54	0.188 (inactive)	0.369 (inactive)	4.16 (inactive)	3.33	-1.9 (inactive)	0.386	0.35	1.04	0.0717
COC(=O)C(CC#Cc1ccc2c(c1)[C@]1(C(=O)N2)[C@H](C(=O)Nc2nc3ccccc3s2)[C@H]2C(=O)O[C@H](c3ccccc3)[C@H](c3ccccc3)N2[C@@H]1c1ccc(OCCO)cc1)C(=O)OC	1.55	-0.442 (inactive)	-0.144 (inactive)	1.37 (inactive)	3.18	2.96 (inactive)	0.0973	1.59	1.08	0.0766
COc1cc(NN2C(C(O)C3CCCCC3)C=CC3C(=O)N(C)C(=O)C32)cc(OC)c1OC (stereo not given)	1.48	0.137 (inactive)	0.169 (inactive)	0.0624 (inactive)	3.46	-0.853 (inactive)	0.855	-0.0279	1.09	0.186
